The text below walks through data of PubChem BioAssay (NCATS).

Results filed as inconclusive are left out. Active and inactive are the calls of the source. Calls follow the shape of the dose curve; as a rule, active = well fitted cell-killing curve with a large enough effect; inconclusive = small, poorly fitted or top-dose-only effect, or effect the other way; inactive = no such curve, though single readings can be large or run the other way.
Potency is read from the fitted curve at half-maximal effect.

The nature of the assay: Viability qHTS for spleen associated tyrosine kinase inhibitor (SYKi) drug resistant MV4-11 cells (AID 1963824). Also: nearly all actives have a fitted effect of over 35% in size. The settings on record: SYKi-resistant MV4-11 viability, CellTiter-Glo, 72 h; series mostly up to 45 µM. The gist of the method:
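CellTiter-Glo luminescence, read 10 min after reagent addition, reports viability after a 72 hr compound exposure. Cells are an MV4-11 line made resistant to SYK inhibition, seeded at 500 per well onto compound-containing plates.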
On the technique in general: In qHTS, concentration-response curves come from the screen itself.
Regarding `C[C@@H]1O[C@@H](O[C@H]2[C@H](O[C@H]3CC[C@@]4(C)C(CC[C@]5(C)C4C=C[C@]46OC[C@@]7(CCC(C)(C)C[C@H]74)[C@@H](O)C[C@]65C)[C@]3(C)CO)O[C@H](CO)[C@@H](O)[C@@H]2O[C@@H]2O[C@H](CO)[C@@H](O[C@@H]3O[C@@H](C)[C@H](O)[C@@H](O)[C@H]3O)[C@H](O)[C@H]2O)[C@H](O)[C@H](O)[C@H]1O` (stereo not given in full), the Potency was 4.37 µM (active). Regarding `O=C1[C@H](Cc2ccc(O)cc2)N2C(=O)CCN(C(=O)NCc3ccccc3)[C@H]2CN1Cc1cccc2ccccc12`, the Potency was 1.48 µM (active).

In the case of `Nc1ncnc2c1c(I)cn2C1OC(CO)C(O)C1O` (stereo not given), the Potency was 0.411 µM (active). As for `O=C1NC(=O)/C(=C\c2ccc3c(c2)OC(F)(F)O3)S1`, the Potency is 14.6 µM (active). As to `CC(=O)O[C@@H]1[C@H](OC(C)=O)C[C@@]2(C)C(CC[C@@H](C)[C@]23Cc2c(O)cc4c(c2O3)CN([C@@H](CCC(=O)O)C(=O)O)C4=O)C1(C)C` (stereo not given in full), the Potency entry was “inactive”. For the compound `C=CCCN1CCC2(CC1)CN(C(=O)c1c(F)cccc1F)c1ccc(Cl)cc12`, the Potency is 10.3 µM (active). As to `CN1CCN(c2ccc(Nc3ncc4cc(C#N)c(=O)n(C5CCCC5)c4n3)cc2)CC1`, the Potency was 0.235 µM (active). In the case of `CC(=O)NC(C)c1cnc(-c2cnc(Oc3ccc(OC(C)C)cc3)s2)s1` (stereo not given), the Potency is 10.3 µM (active). In the case of `CS(=O)(=O)c1ccc([C@@H](CC2CCCC2)C(=O)Nc2nccs2)cc1`, the Potency was 7.42 µM (active). Turning to `C=CC1(C)CC(OC(=O)/C(C)=C\COC(C)=O)C(C(=C)C(=O)O)C(O)C1C(=C)CO` (stereo not given), the Potency result is “inactive”.
